Five compounds from PubChem BioAssay AID1468 (National Center for Advancing Translational Sciences (NCATS), 2008) can be followed below.

The campaign covered roughly 280,000 compounds. About 1,100 (0.39%) were called active. About 7% were inconclusive and are not listed. Only a selection was taken, and actives are over-represented in it overall. A number with no mark means an inactive call. Calls come from the whole dose curve; as a rule, active = well fitted inhibition curve with a large enough effect; inconclusive = small, poorly fitted or top-dose-only effect, or effect the other way; inactive = flat fitted curve, though single readings scatter.
% is set by controls: 0 for no effect and ±100 for the full control effect; potency is the fitted concentration of half-maximal effect.

Microtubule-associated protein tau (Homo sapiens), sequence (P10636 561-689 P618L limits assumed): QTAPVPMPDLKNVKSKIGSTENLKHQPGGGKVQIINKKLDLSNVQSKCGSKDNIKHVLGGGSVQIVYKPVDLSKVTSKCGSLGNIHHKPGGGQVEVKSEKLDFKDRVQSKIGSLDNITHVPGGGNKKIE

This assay concerns the target Microtubule-associated protein tau (Homo sapiens) (UniProt P10636). The assay is described as follows: qHTS for Inhibitors of Tau Fibril Formation, Fluorescence Polarization. Note: nearly all actives have a fitted effect of over 55% in size. The note with it: K18 P301L tau heparin fibrillization, Alexa594 FP, 6 h; series mostly up to 57.7 µM; activity, negative = inhibition: at the top concentration. An excerpt:
NIH Molecular Libraries Probe Production Network [MLPCN]
NIH Chemical Genomics Center [NCGC]
Assay Provider: Carlo Ballatore, University of Pennsylvania
The microtubule-associated protein tau is an abundant protein in the axons of neurons that stabilizes microtubules. With its ability to modulate microtubule dynamics, tau contributes directly or indirectly, to key structural and regulatory cellular functions. Particularly important is the influence tau exerts on axonal transport, which allows signaling molecules, trophic factors and other essential cellular constituents to travel along the axons. Under pathological conditions, tau becomes sequestered into insoluble aggregates called neurofibrillary tangles. This phenomenon is believed to have pathological consequences by promoting axonal transport deficits that ultimately lead to synaptic dysfunction and neuronal loss. To identify inhibitors of tau aggregation, a heparin-induced tau fibril formation assay was used that employed a recombinantly expressed fragment of tau, K18 (Q242-E372), bearing a P301L mutation (Gustke et al. 1994; Hong et al. 1998).
Gustke, N., B. Trinczek, et al. (1994). "Domains of tau protein and interactions with microtubules." Biochemistry 33(32): 9511-22.
Hong, M., V. Zhukareva, et al. (1998).
Li, W. and V. M. Lee (2006). "Characterization of two VQIXXK motifs for tau fibrillization in vitro." Biochemistry 45(51): 15692-701.
von Bergen, M., S. Barghorn, et al. (2001). "Mutations of tau protein in frontotemporal dementia promote aggregation of paired helical filaments by enhancing local beta-structure." J Biol Chem 276(51): 48165-74.
NCGC Assay Protocol Summary:
For screening, 2 uL/well human K18 P301L (15 uM unlabeled and 0.24 uM Alexa 594-labeled tau final concentrations) in reagent buffer (100 mM sodium acetate pH 7) was dispensed into black solid 1536-well plates (Grenier) using a solenoid-based dispenser. Following transfer of 23 nL compound or DMSO vehicle by a pin tool, 2 uL/well heparin (20 uM final concentration) in reagent buffer was added and the plate centrifuged 15 s at 1000 RPM. Plates were incubated 6 hr at 37 C and then 1 uL/well ThT (30 uM final concentration) was added. After a 1 hr ambient incubation, the plates were read by an Envision (Perkin Elmer) to monitor Alexa 594 FP (555 nm excitation and 632 nm emission).
Keywords: NIH Roadmap, MLPCN, MLI, MLSMR, NCGC, qHTS, tau, tauopathies, Alzheimer's disease, fibril, neurodegeneration, aggregation
Background: In qHTS, concentration-response curves come from the screen itself.
As to `CC[N+](C)(CC)CCC[n+]1c(-c2ccccc2)c2cc(N)ccc2c2ccc(N)cc21`, the Potency was 6.31 µM (active).

Turning to `CCCN(C/C=C/I)C1CCc2ccc(O)cc2C1` (stereo not given), the “activity, negative = inhibition” value is -3.39%.

As for `CN(C)[C@@H]1C(=O)C(C(N)=O)=C(O)[C@@]2(O)C(=O)C3=C(O)c4c(O)cccc4[C@@](C)(O)C3CC12` (stereo not given in full), the “activity, negative = inhibition” value is -1.29%.

For `c1ccc2sc(SNC3CCCCC3)nc2c1`, the “activity, negative = inhibition” value is 2.44%.

On to `CO[C@@H]1C[C@@H](C[C@H]2CC[C@H](C)[C@@H]([C@@H](C)C(=O)O)O2)O[C@]2(O[C@](C)([C@H]3CC[C@@](C)(C4OC([C@H]5O[C@@](O)(CO)[C@H](C)C[C@@H]5C)C[C@@H]4C)O3)C[C@H]2C)[C@@H]1C` (stereo not given in full), for which the “activity, negative = inhibition” value was -0.541%.
